# Source: PubChem
# HT1080 IDH1KD tx: qHTS for induction of synthetic lethality in tumor cells producing 2HG: qHTS for the HT-1080-IDH1KD cell line | Potency, µM (series often up to 46.1 µM), for inactives: at the top dose activity, negative = toxicity, usual class: cytotoxic | hit rate 2% among 360,000 | HT-1080 IDH1 knockdown viability, ATP luminescence, 48 h;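 further: potency means the concentration at half of the fitted maximal effect; 0% = DMSO wells and -100% = cell-free medium wells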
#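 HT-1080-IDH1KD cells (IDH1 knocked down), 750/well in RPMI with 5% FBS, treated with compound 48 h at 37 degrees C. Viability by CellTiter-Glo luminescence, normalised to DMSO and no-cell wells; concentration-response curves classed.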
# TDP1 cell CPT: qHTS for Inhibitors of human tyrosyl-DNA phosphodiesterase 1 (TDP1): qHTS in cells in presence of CPT | chicken DT40 Tdp1-/-;hTDP1 cells + 20 nM CPT, ATP luminescence, 48 h | Potency, µM (doses to about 46.2 µM), for inactives: at the top dose activity change, negative = growth inhibition, usual class: inhibitors | hit rate 12% among 420,000 | AID 686979, 2013; further: potency means the concentration at half of the fitted maximal effect; nearly all actives have a fitted effect of over 55% in size
#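 Chicken DT40 Tdp1-/- cells stably complemented with human TDP1 were seeded at 400 cells/well in medium containing 20 nM camptothecin, exposed to pin-transferred compounds, and grown at 37 °C for at least 48 hr. Viability was read as ATP luminescence.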
# HT1080NT lethal: qHTS for induction of synthetic lethality in tumor cells producing 2HG: qHTS for the HT-1080-NT fibrosarcoma cell line; HT-1080-NT fibrosarcoma viability, CellTiter-Glo ATP luminescence, 48 h; Potency, µM (highest dose often 46.1 µM), for the others: at the highest dose activity, negative = less viability, actives largely listed as cytotoxic; hit rate 1.6% among 360,000; AID 686970, 2013;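 further: NT is the 2HG producing partner of a matched IDH1 knockdown line; potency means the concentration at half of the fitted maximal effect; 0% = DMSO-treated cells and -100% = media-only wells without cells; nearly all actives have a fitted effect of over 55% in size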
#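 Compounds were tested in concentration-response format on HT-1080-NT cells for 48 hours at 37 degrees C. Cell viability came from CellTiter-Glo luminescence; curves were classified by r2, response magnitude and activity.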
# DT40 TDP1 no CPT: qHTS for Inhibitors of human tyrosyl-DNA phosphodiesterase 1 (TDP1): qHTS in cells in absence of CPT. Potency, µM (doses to about 46.2 µM), for the others: top-dose activity change, negative = growth inhibition, actives largely listed as inhibitors. DT40 Tdp1-/- hTDP1 cells, no CPT, ATP luminescence, 48 h. hit rate 15% among 420,000; further: potency means the concentration at half of the fitted maximal effect; nearly all actives have a fitted effect of over 55% in size
#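 Readout: luminescence from CellTiter-Glo after 30 min in the dark at RT. Cells: DT40 Tdp1-/- with stable hTDP1, 400/well. Exposure: compounds alone, ≥48 hr, 37 °C.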
# uPA generation: qHTS for Inhibitors of Cell Surface uPA Generation. cell surface uPA generation assay, qHTS. Potency, µM (series often up to 38.3 µM), inactives show at the top dose activity change, negative = inhibition, usual class: inhibitors. hit rate 0.31% among 330,000. AID 540303, 2011; active means well fitted inhibition curve with a large enough effect; inconclusive means small, poorly fitted or top-dose-only effect; inactive means no such curve, though single readings can be large or run the other way; tested in mouse RAW 264.7 cells; further: potency means the concentration at half of the fitted maximal effect; nearly all actives have a fitted effect of over 55% in size
# IL1B secr inh: qHTS for Inhibitors of Inflammasome Signaling: IL-1-beta AlphaLISA Primary Screen; THP-1 LPS/ATP IL-1B secretion, AlphaLISA, 16 h; active compounds read low; activity change, % at 57.5 µM; hit rate 4.7% among 360,000; in the data active means activity change below about -50%; inconclusive means mostly about -30% to -49%
#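 Secreted IL-1B measured by AlphaLISA bead assay after 16 h compound exposure of THP-1 cells; compounds (final up to 57.5 uM) added 1 h before LPS (250 ng/mL) and ATP (1.25 mM) stimulation; lower signal means less secretion.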
# An asterisk follows results filed as active; ? = inconclusive; . = not tested or not shown. Only some compounds are listed: those with a hit (about 19% of all), similar ones and a draw of the others. Unless noted, the call rests on the fitted dose curve; in most records, active means well fitted curve in the direction sought with a large enough effect; inconclusive means small, poorly fitted or top-dose-only effect, or another doubt; inactive means no such curve, though single readings can be large; an effect the other way counts as inactive or inconclusive. Unless noted, on the % scale 0 is the no-effect control and ±100 the full control effect.
SMILES,HT1080 IDH1KD tx,TDP1 cell CPT,HT1080NT lethal,DT40 TDP1 no CPT,uPA generation,IL1B secr inh
CCc1nn(CC(=O)NC(C)CCc2ccccc2)c(=O)c2cc3occc3n12 (stereo not drawn),1%,?,1%,?,5%,2
COc1ccc(-c2noc(N(c3ccc(F)c(Cl)c3)c3nc(-c4ccc(OC)c(OC)c4)no3)n2)cc1OC,.,1%,.,-10%,.,.
C=C(C)COc1ccc(-c2[nH]ncc2-c2ccc(OC)c(OC)c2)c(O)c1,4.6µM*,1.5µM*,7.3µM*,1.6µM*,-11%,-19
COC(=O)[C@@]12CCCN1[C@H](c1ccc(-c3ccccc3)cc1)[C@@H]1C(=O)N(C)C(=O)[C@@H]12,-1%,23µM*,0%,18µM*,-1%,29
CCOC(=O)c1sc2nc(CC(=O)OC)nc(N3CCN(c4ccc(OC)cc4)CC3)c2c1C,?,23µM*,-6%,23µM*,0%,15
CCc1ccc(S(=O)(=O)NCC2(N3CCOCC3)CCCCC2)cc1,-1%,?,0%,?,0%,56
Cc1ccc(C)c2[nH]c(=O)c(CCNC(=O)c3cc4ccccc4o3)cc12,10%,18µM*,7%,21µM*,-4%,?
O=C(/C=C/c1cccs1)c1cc(Cl)ccc1O,-12%,16µM*,-3%,?,-25%,-21
COc1ccc(NC(=O)c2ccco2)cc1NC(=O)c1c(OC)cccc1OC,-1%,6%,-2%,?,-5%,10
CCN(c1ccc(NC(=O)c2ccc(Cl)nc2)cc1)C(C)C,0%,?,-4%,?,?,71
COCCCNC(=O)CN1C(=O)COc2ccc(S(=O)(=O)N3CCCC3)cc21,.,2%,.,6%,.,.
COc1cc(S(=O)(=O)NCc2ccncc2)c(OC)cc1Br,-2%,?,-3%,13µM*,-1%,24
CN(C)c1ccc2c(c1)Sc1cc(N(C)C)ccc1N2C(=O)c1ccccc1,-7%,?,2%,21µM*,10%,-11
COc1cccc(N2C(=O)N(Cc3ccc(C#N)cc3)c3ccccc3S2(=O)=O)c1,.,5%,.,-30%,.,.
OC[C@H]1O[C@@H](n2cnc3c(Nc4ccccc4)ncnc32)[C@H](O)[C@@H]1O,-9%,6%,0%,0%,0%,-20
COC(=O)c1scc(C)c1S(=O)(=O)Nc1ccc(C)cc1,?,-23%,?,?,-5%,.
O=C(c1ccccc1)c1ccc(N2CCN(C(=O)c3ccc(F)cc3F)CC2)c(F)c1,-18%,23µM*,-9%,?,.,?
Cc1cccc(C)c1NC(=O)C(C)c1ccc(-c2ccccc2)c(F)c1 (stereo not drawn),-24%,23µM*,-19%,16µM*,4%,-4
COc1ccc(N2CCN(C(=O)CCCC(=O)c3ccccc3)CC2)cc1,7%,21µM*,3%,?,1%,0
CCN(CC(=O)NCc1cccs1)C(=O)c1ccc(S(=O)(=O)Nc2ccccc2C)cc1,-7%,?,-10%,?,-6%,10
CC1=C(C(=O)N(C)C)CC(CC(=O)NC(c2ccccc2)c2ccccc2)C(=O)N1CCC1=CCCCC1 (stereo not drawn),-1%,?,-2%,21µM*,.,-16
COc1ccc(-c2cccc(C3CC=CC4C3C(=O)N(Cc3ccccc3)C4c3ccc(OC)c(Cl)c3)c2)cc1 (stereo not drawn),-12%,21µM*,-13%,13µM*,1%,33
COc1ccc2[nH]cc(CCNc3nc(-c4cccnc4)nc4ccccc34)c2c1,.,23µM*,.,?,.,.
CCOC(=O)c1sc2nc(CC(=O)OC)nc(NCCN(CC)CC)c2c1C,-11%,-21%,-4%,-30%,-4%,0
COc1cccc(C(=O)c2c(-c3ccccc3)ncc3cc(OC)c(OC)cc23)c1,-17%,?,-5%,?,-5%,?
SMILES,HT1080 IDH1KD tx,TDP1 cell CPT,HT1080NT lethal,DT40 TDP1 no CPT,uPA generation,IL1B secr inh
O=C(NCCc1ccc(Cl)cc1)C(=O)NCC(c1ccco1)S(=O)(=O)c1cccs1 (stereo not drawn),.,18µM*,.,?,.,.
O=C(O)COc1ccccc1/C=C1\C(=O)Nc2ccc(Br)cc21,6%,12%,1%,5%,-4%,29
COCCNc1c(-c2ccc(O)cc2)nc2ccc(Cl)cn12,2%,33µM*,4%,-101%,-13%,-13
Cc1ccc(S(=O)(=O)N2CCC(C(=O)NNC(=O)c3ccccc3O)CC2)cc1C,?,?,-25%,?,-10%,8
CCC(CCc1ccccn1)C(=O)c1ccccc1 (stereo not drawn),18%,-22%,15%,-22%,1%,-1
C=CC[C@@H](CC(=O)NCCO)C(=O)N[C@@H](COC(=O)[C@@H](CC=C)Cc1ccc(F)cc1)Cc1c[nH]c2ccccc12,-4%,?,-7%,?,-1%,-55*
CC[C@]12c3[nH]c4ccccc4c3CCN1C(=O)C(CC(=O)NCCC1=CCCCC1)C[C@@H]2C(=O)N1CCN(C(=O)c2ccco2)CC1 (stereo partly drawn),-4%,?,-2%,?,-14%,?
CCOc1ccc(-c2cccc(NC(=O)c3ccco3)c2)nn1,7%,?,7%,21µM*,-1%,8
CCN(CC)CCCNC(=O)C1c2ccccc2Oc2ccccc21,9%,8%,5%,-14%,-2%,-11
O=C(CSc1ncnc2ccccc12)c1ccc2c(c1)OCCO2,-27%,18µM*,?,18µM*,-2%,-30
CCC1Sc2ccc(S(=O)(=O)Nc3ccc(OC)c(OC)c3)cc2NC1=O (stereo not drawn),?,21µM*,-22%,8.2µM*,-8%,-13
